Bioassay records (PubChem)
D1 agonist: agonists of human D1 dopamine receptor; P21728; HEK293 T-REx D1 cells, calcium flux, agonist mode; activation, % at 2 µM; 1% of 360,000 active; in the data active means activation above about 30%; further: 0% is about no effect
Target sequence (P21728 whole entry, looked up): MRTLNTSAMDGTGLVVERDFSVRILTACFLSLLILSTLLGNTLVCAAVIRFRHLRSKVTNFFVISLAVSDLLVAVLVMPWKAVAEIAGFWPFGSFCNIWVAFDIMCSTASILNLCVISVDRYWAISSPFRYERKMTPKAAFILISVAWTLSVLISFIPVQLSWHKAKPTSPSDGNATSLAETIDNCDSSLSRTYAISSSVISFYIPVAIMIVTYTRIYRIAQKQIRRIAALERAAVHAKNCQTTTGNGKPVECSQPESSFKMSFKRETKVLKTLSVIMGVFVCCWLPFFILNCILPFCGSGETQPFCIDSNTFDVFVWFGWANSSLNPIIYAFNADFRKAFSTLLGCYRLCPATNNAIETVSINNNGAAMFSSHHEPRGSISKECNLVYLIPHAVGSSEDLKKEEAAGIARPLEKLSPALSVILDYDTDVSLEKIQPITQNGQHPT
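Inducible HEK293 T-REx D1 cells, force-coupled to calcium signalling, were plated at 4000 cells/well with tetracycline and held overnight at 30 C. After no-wash calcium dye loading, compound-evoked calcium rise over 180 s flagged agonists.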
BCR signal inh: chronic active BCR signaling inhibition; ABC-DLBCL IkBa-CBG/CBR reporter, luminescence ratio, 4 h; Potency, µM (titrated, usually from 46.1 µM), inactives show at the highest dose activity change, negative = inhibition, actives largely listed as inhibitors; 0.05% of 340,000 active; AID 493014; active means well fitted inhibition curve with a large enough effect in the signal ratio, with a control signal flat, not every such curve was filed as active; inconclusive means small, poorly fitted or top-dose-only effect, or effect the other way, or a change in a side signal; the % refers to the signal ratio;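 further: potency means the concentration at half of the fitted maximal effect; plate controls were basal doxycycline-induced cells for no effect and cells given 10 µM MG132 for full effect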
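Compounds up to 46 uM were incubated four hours with TMD8 cells whose green CBG68 luciferase is fused to IkappaBalpha; red CBR luminescence normalised the signal, and concentration-effect curves were fitted to fusion, red and ratio data.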
D1 antagonist: antagonists of human D1 dopamine receptor; AID 504652; HEK293 TREx D1 cells, calcium flux, dopamine EC80; hits give low values; 3.2% of 360,000 active; activity change, negative = inhibition, % at 10 µM; in the data active means activity change below about -30%; further: on the % scale 0 is the no-effect control and ±100 the full control effect
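Inducible Hek293 Trex D1 cells (tetracycline, overnight, 30 C). Calcium dye 30–90 min RT. Antagonist mode: EC80 dopamine added after 180 s compound read.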
D3 antag: blocks the human D3 dopamine receptor | D3R cells, DiscoveRx beta-arrestin luminescence, antagonist mode; hits give low values | max response, negative = inhibition, % | P35462 | AID 652054 | 2.5% of 360,000 active; in the data active means max response below about -50%; inconclusive means no clear call, values can overlap the other calls; further: on the % scale 0 is the no-effect control and ±100 the full control effect
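Cells plated overnight at 1500 cells/well, then exposed to library compounds with dopamine controls for 90 minutes at 37 degrees C. DiscoveRx reagent added for 30–60 minutes at room temperature; luminescence read, quantitative HTS format.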
D1 potentiator: enhances dopamine response at the human D1 receptor; P21728; HEK293 TREx D1 cells, calcium flux, dopamine EC20 potentiation; potentiation, % at 10 µM; 0.036% of 360,000 active; in the data active means potentiation above about 30%; further: 0% is about no effect
D3 ag: activates the human D3 dopamine receptor | P35462 | D3R DiscoveRx beta-arrestin cells, luminescence, 90 min | max activation, % | 0.58% of 410,000 active | AID 652048; in the data active means max activation above about 30%; further: 0% is about no effect
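Agonist mode: compounds and dopamine controls were applied to plated cells for 90 min at 37 degrees C after an overnight attachment at 1500 cells/well. Luminescent read-out followed 30 - 60 minutes at room temperature with DiscoveRx detection reagent.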
An asterisk follows results filed as active; u = inconclusive; x = not tested or not shown. Compounds with a hit are over-represented: about 6% of the library has one in this group of screens.

SMILES | D1 agonist | BCR signal inh | D1 antagonist | D3 antag | D1 potentiator | D3 ag
Cc1ccc(C(=O)NNC(=O)c2ccco2)cc1 | 2.8 | -12.5% | 11.2 | 36.9 | 8.0 | -3.4
Cc1[nH]c(C)c(S(=O)(=O)NCc2ccc(Cl)cc2)c1C(=O)N1CCCC1 | -0.1 | 2.9% | -8.9 | -10.7 | 32.8* | -19.1
Cc1ccc(-c2cccc(C(=O)NCCc3ccccc3)n2)c2ccccc12 | 3.4 | 0.0% | 4.2 | -22.3 | 8.2 | -18.2
O=S(=O)(c1ccccc1)N1CCN(Cc2nnc(-c3ccccc3)o2)CC1 | x | x | x | 20.5 | x | 5.4
COc1ccc(CCNc2ncnc3c2c(-c2ccccc2)cn3-c2ccc(Cl)cc2)cc1OC | 4.5 | -8.8% | -19.9 | x | -2.1 | 4.4
COc1ccc(C(=O)NC(C)CCc2ccccc2)c(O)c1 (stereo not given) | 16.3 | -2.1% | -47.7* | -18.3 | -6.5 | 5.2
COc1cc(C(=O)NCCc2sc(-c3ccc(C)cc3)nc2C)cc(OC)c1OC | 2.2 | x | 6.7 | x | -2.8 | 5.3
CC(C)Cc1nn2cc(-c3cccc(Br)c3)nc2s1 | 4.2 | x | 4.4 | x | 4.5 | 65.8*
COc1cc(OC)c2ccc(=O)oc2c1C(CCN1CCN(c2ccccc2)CC1)c1ccc(N(C)C)cc1 (stereo not given) | -0.2 | 4.5% | -73.6* | -114.9* | -12.8 | -62.3
COc1cccc(C=Nc2ccccc2C(=O)Nc2nccs2)c1OC | 2.2 | 22.5% | -17.6 | -73.7* | -2.8 | -3.8
Cc1nn(-c2ccccc2)c2sc(C(=O)Nc3cccc(O)c3)cc12 | 0.5 | x | -2.8 | x | -0.3 | 18.5
CCOc1cc(/C=C2\SC(=S)N(Nc3ccccc3)C2=O)ccc1O | 39.7* | u | -47.2* | u | -6.2 | -15.0
O=C(NCC(c1cccnc1)N1CCc2ccccc2C1)C(=O)Nc1ccccc1 (stereo not given) | -0.3 | x | -11.4 | x | 1.1 | -0.2
O=C(O)CCC(NC(=O)c1ccc(Cl)cc1)C(=O)O (stereo not given) | 1.1 | 3.5% | -31.9* | -8.0 | -3.8 | -6.3
C/C(=N\NC(=O)c1c(Cl)c(C)nn1C)c1cccc(NC(=O)COc2ccccc2)c1 | -0.5 | -1.0% | -29.9 | 3.9 | -13.0 | -3.7
CC(=O)c1ccc(N2C(=O)N(CC(=O)c3ccc(F)cc3)c3ccccc3S2(=O)=O)cc1 | 7.8 | 11.8% | -11.7 | x | -4.7 | -9.7
Cn1c(C(=O)O)c(CC(=O)Nc2ccc(F)cc2F)c2ccccc21 | 0.1 | 9.7% | -50.4* | -4.3 | -1.0 | -4.8
COc1ccc(CCNc2oc(COc3ccccc3F)nc2C#N)cc1 | 2.8 | -6.3% | -66.9* | 60.0 | -10.2 | 4.9
O=C1c2cccc3c([N+](=O)[O-])ccc(c23)C(=O)N1O | 3.3 | -1.3% | -8.2 | 48.3 | 2.7 | 2.3
CCOc1ccc(CCNC(=O)CN2C(=O)CCSc3ccccc32)cc1 | 0.1 | u | 0.2 | 3.4 | 4.0 | 3.4
C[C@H](CO)N1C[C@H](C)[C@@H](CN(C)S(=O)(=O)c2cn(C)cn2)Oc2ccc(NC(=O)Nc3ccccc3)cc2C1=O | x | -0.4% | x | 4.8 | x | 0.0
CCOC(=O)C1CCCN(Cc2cc(=O)oc3cc(C)ccc23)C1 (stereo not given) | 0.0 | u | -41.1* | -8.3 | -2.5 | -14.4
O=S(=O)(c1ccc(Cl)cc1)N1CCN(c2nc(-c3ccc(Cl)cc3)nc3ccccc23)CC1 | 0.0 | x | -36.2* | x | 2.1 | x
COc1ccc(/C=C2\CCc3ccccc3C2=O)cc1Cn1cccn1 | 17.6 | u | -48.9* | -11.1 | -8.8 | 0.0
COc1ccc(NC(=O)Nc2cccc([N+](=O)[O-])c2)cc1Cl | 20.1 | u | -57.1* | -4.6 | -19.7 | -1.8
SMILES | D1 agonist | BCR signal inh | D1 antagonist | D3 antag | D1 potentiator | D3 ag
Cc1ccc(S(=O)(=O)NCC(c2ccco2)N2CCN(c3ccccc3F)CC2)cc1 (stereo not given) | 2.4 | -15.6% | x | x | -4.8 | -13.6
Cc1cccc(CN2C(=O)c3ccccc3S(=O)(=O)c3ccc(C(=O)N4CCCC4)cc32)c1 | 2.0 | x | 2.4 | x | 0.1 | 1.4
CCOC(=O)c1ccc(NC(=O)c2oc(=O)c3ccccc3c2-c2ccccc2)cc1 | 4.6 | -7.7% | -48.2* | x | -0.5 | 0.7
C=CCn1c(SCc2c(C)noc2C)nc2sc(C)c(C)c2c1=O | 6.1 | u | -15.0 | -15.8 | -17.5 | 35.2*
CC(C)OC(=O)CSc1nnc(-c2ccc(Cl)cc2Cl)o1 | 0.3 | u | -17.1 | -9.9 | -4.1 | 1.5
O=C(CCNC(=O)c1ccco1)Nc1cccc(Br)c1 | 2.5 | 4.0% | -30.3* | 15.9 | -2.5 | -5.9
CCOC(=O)c1ccc(NC(=O)c2c(N)n(C)c(=O)n(C)c2=O)cc1 | x | x | x | 23.1 | x | 23.6
CCOc1ccc(NC(=O)CN2C(=O)COc3ccc(S(=O)(=O)NC4CCCC4)cc32)cc1 | -1.5 | x | -3.1 | x | 1.1 | -11.4
CCNC(=O)C/C(C)=N/NC(=O)C1CCCCC1 | 4.0 | -9.8% | -2.1 | -8.0 | -6.8 | -2.5
CCCCNC(=O)C1(C)CCN1C(=O)c1ccc(OC)c(C(F)(F)F)c1 (stereo not given) | x | x | x | 14.2 | x | 4.9
OCCCNc1ncnc2oc(-c3ccccc3)c(-c3ccccc3)c12 | 1.1 | -3.2% | -21.5 | 24.6 | -1.7 | 28.1
COc1nc2ccccc2cc1-c1noc(-c2cccnc2)n1 | 1.0 | 4.2% | 2.3 | x | -4.3 | x
CCC(Nc1ccc(-c2nc(-c3cccnc3)no2)cc1[N+](=O)[O-])c1ccccc1 (stereo not given) | 0.4 | x | -3.8 | x | 2.6 | 11.7
Cc1sc2nc(C3CC3)nc(SCC(=O)N3CCc4ccccc4C3)c2c1C | -1.2 | u | 19.2 | 49.5 | 1.6 | 45.8*
Cc1ccc(C)c(CN2C(=O)c3ccccc3Sc3ccc(C(=O)NCc4ccc5c(c4)OCO5)cc32)c1 | 9.4 | u | -2.5 | x | -2.6 | 8.4
O=C(NCc1ccc(F)cc1)C1CCCCN1S(=O)(=O)c1ccc(F)cc1 (stereo not given) | 2.6 | x | -24.3 | x | -3.8 | -14.9
CCOC(=O)C1CCC(CN(Cc2ccc(Cl)cc2)S(=O)(=O)c2ccc(F)c(C(=O)Nc3cccc(F)c3)c2)CC1 (stereo not given) | -1.6 | 7.7% | -0.5 | x | -1.4 | -22.3
Nc1nonc1-n1nnc(C(=O)N/N=C/c2ccc(Br)cc2)c1-c1ccc2c(c1)OCO2 | 47.1* | -0.6% | 58.7 | 7.3 | 5.9 | 6.7
Cc1ccccc1OCC(=O)N(CC(C)C)c1c(N)n(CC(C)C)c(=O)[nH]c1=O | 2.8 | u | -7.1 | 40.7 | -4.2 | 2.4
Cc1ncoc1C(=O)Nc1ccccc1C(N)=O | -0.7 | -12.3% | -22.2 | -99.6* | -12.0 | 4.1
OCC[C@@H]1C[C@H](O)[C@@H](O)[C@@]2(OCc3ccc4ccccc4c32)O1 | x | x | x | -3.3 | x | -9.8
C=CCn1c(SCC(=O)N2CCN(C(=O)c3ccco3)CC2)nc2sc(CC)cc2c1=O | -0.9 | 9.2% | -32.0* | -3.9 | -0.8 | -4.3
O=[N+]([O-])c1cc(S(=O)(=O)N2CCCC2)ccc1OCCOc1ccccc1 | 34.5* | -11.4% | -10.8 | -16.2 | x | -8.5
